# Screening data (PubChem)
# GPR151 ag – activates the human receptor GPR151; PathHunter beta-arrestin GPR151 cells, luminescence; Q8TDV0; hit rate 1% among 650,000; activation, % at 11.2 µM; in the data active = activation above about 4.9%;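 also: 0% = median of compound wells and 100% = cells with positive control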
# Target sequence (Q8TDV0 whole entry, looked up): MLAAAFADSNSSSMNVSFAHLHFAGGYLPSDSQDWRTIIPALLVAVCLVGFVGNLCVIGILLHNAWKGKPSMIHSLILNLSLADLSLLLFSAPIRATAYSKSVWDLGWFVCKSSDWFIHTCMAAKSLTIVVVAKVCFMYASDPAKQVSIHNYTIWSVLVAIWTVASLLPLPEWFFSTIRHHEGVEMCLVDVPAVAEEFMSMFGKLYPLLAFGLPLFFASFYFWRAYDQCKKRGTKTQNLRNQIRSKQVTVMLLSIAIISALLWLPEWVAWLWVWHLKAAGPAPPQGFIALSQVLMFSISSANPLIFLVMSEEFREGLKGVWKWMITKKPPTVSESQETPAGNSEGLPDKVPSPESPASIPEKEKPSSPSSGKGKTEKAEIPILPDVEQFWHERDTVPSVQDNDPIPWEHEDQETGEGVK
# MITF inh – blocks human microphthalmia-associated transcription factor; O75030; hit rate 0.91% among 650,000; inhibition, % at 2.6 µM; AlphaScreen MITF homodimerization, bead proximity signal; AID 1259374; in the data active = inhibition above about 50%;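 also: 0% = vehicle wells with protein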
# TEAD-YAP block – TEAD-YAP interaction inhibition. inhibition, % at 9.12 µM. hit rate 1.4% among 640,000. HEK-TIYL cells, TEAD-Gal4/YAP UAS-luciferase luminescence; in the data active = inhibition above about 32%;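 also: 0% = median of test compound wells and 100% = reference inhibitor wells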
# FBW7 act – activators of human E3 ligase FBW7; normalized activity (activation), % at 26.1 µM; hit rate 0.13% among 650,000; AlphaScreen FBW7–phospho-cyclin E peptide binding, activator screen; Q969H0; in the data active = normalized activity above about 1.9%;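 also: purified mutant Fbw7 with reduced substrate affinity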
# The depositor's hits bear a star. A selection: hits, their analogues and other compounds. The true share with any hit is near 3.4%.
SMILES,GPR151 ag,MITF inh,TEAD-YAP block,FBW7 act
CC1=NOC(=O)/C1=C/c1ccc(-c2ccc(C(=O)O)cc2)o1,0.3,57.2*,6.8,0.0
COc1cc(C(=O)Nc2ncc(Cc3cccc(Cl)c3)s2)cc(OC)c1OC,2.1,12.7,54.5*,-0.1
CC(=O)c1ccc2c(c1)[C@@H]1C=CC[C@@H]1[C@H](c1ccc(C(=O)O)cc1)N2,-0.7,62.4*,-7.0,-1.1
C/C(=N\NC(=O)c1cc(-c2ccncc2)nc2ccccc12)c1ccc(C#N)cc1,-0.3,7.5,41.5*,0.0
Cc1onc(-c2c(Cl)cccc2Cl)c1C(=O)Nc1cc([N+](=O)[O-])ccc1F,0.1,6.2,4.8,-0.2
CC(C)(C)c1ccc(NC(=O)Nc2ccccc2[N+](=O)[O-])cc1,-1.1,11.0,62.2*,-0.4
Cc1ccc(S(=O)(=O)Nc2ccncc2)c(C)c1C,-0.1,7.4,11.4,-0.1
CC(=O)c1ccc2c(c1)[C@@H]1C=CC[C@@H]1[C@H](c1cc3c(cc1Br)OCO3)N2,-0.7,-2.0,52.9*,-0.1
CC(C)(C)NC(=O)/C=C/c1cccc2ccccc12,1.0,-12.1,-48.7,-0.1
NCc1nn(CCc2ccccn2)c(=O)c2ccccc12,-0.3,26.0,59.0*,0.8
Cc1cc2c(c(=O)[nH]1)C(=O)O/C2=C\c1cccs1,-0.6,-1.8,-8.4,-0.2
CCOc1ccccc1CN1CCN(C2CCCC2)CC1CCO (stereo unspecified),0.7,3.3,-3.8,0.0
CCOc1ccccc1NC(=O)CSc1nnc(-c2ccc(OC)cc2)n1-n1cccc1,-0.4,-6.8,41.1*,-0.1
COCCNc1cc(-c2ccc(F)cc2)nc(-c2ccccn2)n1,-1.9,13.2,73.7*,-0.6
Cc1ccc(OCC(=O)Nc2cccc(NC(=O)c3cccs3)c2)cc1,0.3,-2.0,-14.1,-0.1
CC(=O)c1ccc(Nc2nccc(-c3cccc(NS(C)(=O)=O)c3)n2)cc1,-1.1,6.7,81.8*,0.6
O=S(=O)(CCOc1ccccc1)Nc1ccc2c(c1)Cc1ccccc1-2,1.7,7.3,-10.1,0.2
Cc1cccc(NC(c2ccc(Cl)cc2)c2ccc3cccnc3c2O)n1 (stereo unspecified),-0.9,-1.5,90.1*,-0.4
Cc1c(C(=O)N2CCN(c3cccc(Cl)c3)CC2)sc2nc[nH]c(=O)c12,0.0,-8.7,48.0*,-0.1
COc1ccc(-c2nc(C(N)=O)c3[nH]c(=O)n(-c4ccc(C)cc4)c3n2)cc1O,0.3,-6.4,67.2*,-0.3
CCOC(=O)c1cccc(NC(=O)CCC2CCCCC2)c1,-1.4,12.1,-9.2,2.1*
Cc1ccc(-n2nc3c(c2NC(=O)c2ccc([N+](=O)[O-])cc2)CS(=O)(=O)C3)c(C)c1,-0.1,11.1,3.6,0.6
COc1ccc(OC)c(Cn2c(O)c(/C=C3\C=CC=N3)c(=O)[nH]c2=O)c1,2.1,5.9,40.2*,-0.3
CCOc1ccc(/C=C2\C(=O)NC(=S)N(CC)C2=O)c2ccccc12,-1.8,13.6,8.5,-0.3
Cc1cccc(NC(=O)C2(S(=O)(=O)c3ccc(Cl)cc3)CC2)c1,-0.7,-8.1,-8.8,4.7*
SMILES,GPR151 ag,MITF inh,TEAD-YAP block,FBW7 act
COc1ccc2[nH]c(=O)c(CN(CC3CCCO3)S(=O)(=O)c3ccc(F)cc3)cc2c1 (stereo unspecified),0.2,8.7,4.8,0.6
COc1cccc(C(=O)Nc2ccc(O)c(C(=O)O)c2)c1,-6.1,16.1,12.4,0.0
c1cncc(C(c2nnnn2C2CCCCC2)N2CCN3CCCC3C2)c1 (stereo unspecified),-1.2,4.6,-17.8,-0.1
CC(C)CC(=O)NC(c1ccc2c(c1)OCO2)c1ccc2cccnc2c1O (stereo unspecified),-0.9,22.2,84.4*,-0.7
S=c1[nH]c2cc(Cl)ccc2n1C1CCCCC1,-1.1,-7.7,2.0,3.1*
O=C(NCCOc1cccnc1)c1ccc(-n2cc(NC(=O)c3ccoc3)cn2)cc1,-1.3,-10.2,52.4*,-0.2
Cc1cc(C(=O)NC(CC(C)C)C(=O)O)cc(C)c1[N+](=O)[O-] (stereo unspecified),0.4,-21.3,-5.2,-0.1
CCc1ccc(C(C)NS(=O)(=O)c2ccccc2OC)cc1 (stereo unspecified),-0.7,7.3,-0.5,0.0
CCOC(=O)c1ccc(NC(=S)Nc2cccc(OC)c2)cc1,-0.9,6.5,61.8*,0.8
